Assay results published in ChEMBL document CHEMBL3988442, “University of Dundee, Small-Polar-MMV Screening Library” (2021).

Each molecule was assayed against T1, Aspartate--tRNA(Asp/Asn) ligase (Mycobacterium tuberculosis (strain ATCC 25618 / H37Rv)) (UniProt P9WFW3) (assay: Assay for Asp RNA synthetase-1 from Mycobacterium tuberculosis). Conditions: 30 µM.
T1 sequence (whole entry): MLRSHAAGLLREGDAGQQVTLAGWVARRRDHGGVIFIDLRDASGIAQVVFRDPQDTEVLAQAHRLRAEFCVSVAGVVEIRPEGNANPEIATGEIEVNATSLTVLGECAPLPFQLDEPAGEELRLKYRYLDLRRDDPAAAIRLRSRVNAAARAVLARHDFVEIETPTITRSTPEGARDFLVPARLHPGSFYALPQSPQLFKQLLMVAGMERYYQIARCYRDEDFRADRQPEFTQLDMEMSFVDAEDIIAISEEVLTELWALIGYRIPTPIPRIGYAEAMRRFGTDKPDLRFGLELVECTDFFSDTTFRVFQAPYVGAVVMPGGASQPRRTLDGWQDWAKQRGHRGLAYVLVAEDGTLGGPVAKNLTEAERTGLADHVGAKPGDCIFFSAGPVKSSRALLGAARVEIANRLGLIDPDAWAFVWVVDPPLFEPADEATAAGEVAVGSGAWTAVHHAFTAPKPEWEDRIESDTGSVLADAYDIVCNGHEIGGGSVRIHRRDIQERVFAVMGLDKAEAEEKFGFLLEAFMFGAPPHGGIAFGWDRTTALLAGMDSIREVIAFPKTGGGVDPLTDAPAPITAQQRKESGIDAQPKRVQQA
Format: functional
Parameters: scale not given: in the data most compounds retested in dose-response had high values
Cc1ccc(C(=O)NCCNc2ncccc2C#N)c(=O)[nH]1 was tested, and the Percent Effect was -1.85%. In the case of Cc1ccc(CC(=O)N2CCCCC2c2nc(C)cs2)cn1 (stereo not given), the Percent Effect is reported as -2.2%. COCCNC(=O)c1cc(S(=O)(=O)N2CCCCC2)cs1 gave a Percent Effect of 0.21%. OC(CN1CCN(c2ncccn2)CC1)c1cccc(F)c1 (stereo not given) was tested, and the Percent Effect was -3.26%. For Cc1ccc(CC(=O)N2CCCC(c3nc(C)cs3)C2)cn1 (stereo not given), the Percent Effect was 2.77%. CCC(CC)c1cc(CNC(=O)N2CCCC(N(C)C)C2)on1 (stereo not given) gave a Percent Effect of -1.74%. In the case of Cc1nc(C2CCCN2CC(=O)N2CCCc3ccccc32)no1 (stereo not given), the Percent Effect is reported as 2.35%. For Cc1ccc(CN2CCC[C@]3(C(=O)O)CN(c4ncccn4)C[C@@H]3C2)o1, the Percent Effect was 7.77%. O=C(O)[C@@H]1CN(C(=O)c2ccc3[nH]nnc3c2)C[C@H]1c1cccc(F)c1 gave a Percent Effect of -0.0228%. In the case of Cc1ccccc1N1CC2(CCN(S(=O)(=O)c3cccs3)C2)CC1=O (stereo not given), the Percent Effect is reported as 0.41%. COc1ccc2cc(C(=O)N3CCCCC3CC(N)=O)[nH]c2c1 (stereo not given) was tested, and the Percent Effect was -1.12%. With Clc1snnc1CN1CCOC(CNc2cccnn2)C1 (stereo not given) the Percent Effect was -1.85%. O=C(NCCNc1ncccn1)N1CCN(Cc2cccnc2)CC1 gave a Percent Effect of 6.28%. Work on Cc1c(O)oc(-c2ccc(Br)cc2)nc1=O yielded a Percent Effect of -1.84%. Molecule Cc1csc(C2CCCN(C(=O)c3ccc(=O)n(C)n3)C2)n1 (stereo not given) has a Percent Effect of 3.09%. With NC(=O)C1(c2cnccn2)CCCN1Cc1cc2ccccc2o1 (stereo not given) the Percent Effect was 3.17%. With O=C(NCCNc1ncccn1)N1CCSCC1 the Percent Effect was -0.235%. CS(=O)(=O)NCc1ncn2c1CN(C(=O)CC1CCCC1)CCC2 gave a Percent Effect of -2.09%. O=C1CC[C@@H]2[C@@H](CCN2C(=O)c2ccsc2)N1CC1CC1 was tested, and the Percent Effect was -5.94%. For CC(C)c1cc(NC(=O)c2ccc(C(=O)NC(C)(C)C)cc2)[nH]n1, the Percent Effect was -0.941%.
